Here are results for eleven compounds from PubChem BioAssay (EPA / NIEHS).

In assay [1] the target is human Adrenergic, Alpha 2c Receptor (Adra2C), ADRA2C (gene 152) (UniProt P18825). Nature of the assay: NVS_GPCR_hAdra2C: NovaScreen (NVS) G Protein-Coupled Receptor Assay for human Adrenergic, Alpha 2c Receptor (Adra2C) (AID 2283259). In outline: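 Radioligand binding on Sf9-expressed receptor membranes, 1 h after chemical dosing, filter-based scintillation read-out. Loss of binding fitted positively versus DMSO; primary duplicate screen at 25 uM, actives retested in concentration series.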
Sequence of human Adrenergic, Alpha 2c Receptor (Adra2C), ADRA2C (gene 152) (P18825 whole entry, looked up): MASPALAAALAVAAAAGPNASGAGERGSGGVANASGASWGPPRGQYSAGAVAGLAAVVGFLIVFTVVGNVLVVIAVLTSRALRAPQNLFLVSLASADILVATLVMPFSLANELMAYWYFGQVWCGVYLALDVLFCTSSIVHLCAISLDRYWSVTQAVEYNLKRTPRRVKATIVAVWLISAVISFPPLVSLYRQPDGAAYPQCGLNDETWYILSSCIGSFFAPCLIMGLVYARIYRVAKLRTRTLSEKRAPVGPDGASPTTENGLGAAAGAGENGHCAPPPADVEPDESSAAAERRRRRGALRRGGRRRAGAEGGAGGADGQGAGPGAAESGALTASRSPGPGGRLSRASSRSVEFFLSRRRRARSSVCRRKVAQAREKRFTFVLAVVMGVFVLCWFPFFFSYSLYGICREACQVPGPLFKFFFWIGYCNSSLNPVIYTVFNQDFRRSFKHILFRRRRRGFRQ

Assay [2] concerns the target Type-1 angiotensin II receptor (Homo sapiens) (UniProt P30556). Kind of assay: NVS_GPCR_hAT1: NovaScreen (NVS) G Protein-Coupled Receptor Assay for human Angiotensin II receptor type 1 (AT1) (AID 2283263). In outline: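 Membranes from KAN-TS cells; radioligand competitive displacement, 3 h, filtration and scintillation counting. Single-point duplicate screen at 25 uM, then concentration-response up to 50 uM for hits; loss of signal fitted versus DMSO.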

Assay [3] deals with human Muscarinic, M4 Receptor, CHRM4 (gene 1132) (UniProt P08173). Nature of the assay: NVS_GPCR_hM4: NovaScreen (NVS) G Protein-Coupled Receptor Assay for human Muscarinic, M4 Receptor (AID 2283274). In outline:
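Cell-free radioligand displacement using CHO-derived human M4 receptor protein, 1 h after dosing; bound radioactivity by filtration and scintillation counting. Primary screen single 25 uM duplicate, actives followed in concentration series.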

The target of assay [4] is Muscarinic acetylcholine receptor M1 (Homo sapiens) (UniProt P11229). Nature of the assay: NVS_GPCR_hM1: NovaScreen (NVS) G Protein-Coupled Receptor Assay for human Muscarinic, M1 Receptor (AID 2283270). In short, it runs like this:
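Cell-free radioligand displacement using membrane protein extracted from CHO cells, read by filter-based scintillation counting 1 h after dosing. Loss of bound signal fitted versus DMSO; primary screen single concentration 25 uM in duplicate, actives followed by concentration series.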

Assay [5] concerns the target human Adrenergic, Beta 1 Receptor (Adrb1), ADRB1 (gene 153) (UniProt P08588). Nature of the assay: NVS_GPCR_hAdrb1: NovaScreen (NVS) G Protein-Coupled Receptor Assay for human Adrenergic, Beta 1 Receptor (Adrb1) (AID 2283258). In short, it runs like this:
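Cell-free radioligand displacement on receptor from human neuroepithelioma cells; 2 h after dosing, filter-based scintillation counting. Primary screen in duplicate at 25 uM, actives retested in concentration series; loss of signal vs DMSO baseline.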

Assay [6] has as its target human Neurokinin, NK2 Receptor, TACR2 (gene 6865) (UniProt P21452). Nature of the assay: NVS_GPCR_hNK2: NovaScreen (NVS) G Protein-Coupled Receptor Assay for human Neurokinin, NK2 Receptor (AID 2283278).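 Note: actives reduce bound radioligand signal relative to DMSO baseline.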 In short, it runs like this:
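Test chemicals displace a radioligand from receptor prepared from CHO cells in a cell-free format, read after 4 hours by scintillation counting on filters. Screening starts at 25 uM in duplicate, and active chemicals then go to concentration series.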

Assay [7] addresses human Opioid Receptor Delta 1 (Opiate D1), OPRD1 (gene 4985) (UniProt P41143). Nature of the assay: NVS_GPCR_hOpiate_D1: NovaScreen (NVS) G Protein-Coupled Receptor Assay for human Opioid Receptor Delta 1 (Opiate D1) (AID 2283280). In short, it runs like this: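 Radioligand displacement on membranes from CHO cells expressing the receptor, read by filter scintillation counting 1 h after dosing. Duplicate single-point screen at 25 uM, then concentration series for actives; loss of signal versus DMSO.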

The target of assay [8] is Beta-2 adrenergic receptor (Homo sapiens) (UniProt P07550). Kind of assay: NVS_GPCR_hAdrb2: NovaScreen (NVS) G Protein-Coupled Receptor Assay for human Adrenergic, Beta 2 Receptor (Adrb2) (AID 2283261). In outline: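 Filter-based radioligand binding using receptor prepared from CHO cells, 1 h incubation, scintillation counting. Primary screen in duplicate at 25 uM, actives retested in concentration series; loss of binding relative to DMSO.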

The target in assay [9] is Muscarinic acetylcholine receptor M3 (Homo sapiens) (UniProt P20309). Nature of the assay: NVS_GPCR_hM3: NovaScreen (NVS) G Protein-Coupled Receptor Assay for human Muscarinic, M3 Receptor (AID 2283272). In short, it runs like this:
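Radioligand displacement binding on human M3 receptor in CHO-derived membranes, 1 h incubation, filter-based scintillation counting. Primary screen in duplicate at 25 uM; actives followed up in concentration series; loss of signal versus DMSO.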

The target of assay [10] is human Dopamine Receptor D2 (DRD2), DRD2 (gene 1813) (UniProt P14416). Nature of the assay: NVS_GPCR_hDRD2s: NovaScreen (NVS) G Protein-Coupled Receptor Assay for human Dopamine Receptor D2 (DRD2) (AID 2283266). In outline:
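Radioligand displacement used human DRD2 membranes extracted from CHO cells and was read by filter-based scintillation counting after 1.5 hours. Primary screening was in duplicate at 25 uM. Loss of signal versus DMSO was fitted, with concentration series in follow-up.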

Assay [11] concerns the target human Leukotriene B4 Receptor 1 (LTB4-BLT1), LTB4R (gene 1241) (UniProt Q15722). Kind of assay: NVS_GPCR_hLTB4_BLT1: NovaScreen (NVS) G Protein-Coupled Receptor Assay for human Leukotriene B4 Receptor 1 (LTB4-BLT1) (AID 2283271). In short, it runs like this: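 Radioligand displacement binding on receptor extracted from human neutrophils, cell-free, 1 h after dosing; filter-based scintillation counting. Primary screen in duplicate at 25 uM, actives retested in concentration-response up to 50 uM; loss of signal versus DMSO.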

Assay [12] addresses Neuropeptide Y receptor type 2 (Homo sapiens) (UniProt P49146). Nature of the assay: NVS_GPCR_hNPY2: NovaScreen (NVS) G Protein-Coupled Receptor Assay for human Neuropeptide Receptor Y2 (NPY2) (AID 2283277). In short, it runs like this: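 Radioligand binding on membranes extracted from SK-N-MC cells, cell-free, read 1 h after dosing by filter-based scintillation counting. Loss of signal vs DMSO. Primary screen in duplicate at 25 uM; actives followed up in concentration-response up to 50 uM.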

The target of assay [13] is human Dopamine Receptor D4.4 (DRD4.4), DRD4 (gene 1815) (UniProt P21917). Nature of the assay: NVS_GPCR_hDRD4.4: NovaScreen (NVS) G Protein-Coupled Receptor Assay for human Dopamine Receptor D4.4 (DRD4.4) (AID 2283264). In short, it runs like this:
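Radioligand displacement on human DRD4.4 from CHO-derived membranes, 1 hour incubation, bound counts read by filtration and scintillation. Primary screen in duplicate at 25 uM; actives followed up in concentration series.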

Assay [14] has as its target human Endothelin Receptor Type B (ETB), EDNRB (gene 1910) (UniProt P24530). Nature of the assay: NVS_GPCR_hETB: NovaScreen (NVS) G Protein-Coupled Receptor Assay for human Endothelin Receptor Type B (ETB) (AID 2283267). In outline:
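Human astrocytoma cell membranes; radioligand competitive binding read by filter scintillation counting 4 hours after dosing. Single-concentration duplicate screen at 25 uM, then singleton concentration-response up to 50 uM; loss of signal versus DMSO.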

The target of assay [15] is D(1A) dopamine receptor (Homo sapiens) (UniProt P21728). Nature of the assay: NVS_GPCR_hDRD1: NovaScreen (NVS) G Protein-Coupled Receptor Assay for human Dopamine Receptor D1 (DRD1) (AID 2283269). In short, it runs like this:
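Extracted HEK293 DRD1 is incubated 1 h with compound and a tritiated or iodinated radioligand, then filtered and counted. Screening runs 25 uM in duplicate with on-plate positive and negative controls.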

Assay [16] addresses Muscarinic acetylcholine receptor M2 (Homo sapiens) (UniProt P08172). Nature of the assay: NVS_GPCR_hM2: NovaScreen (NVS) G Protein-Coupled Receptor Assay for human Muscarinic, M2 Receptor (AID 2283273). In outline:
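Cell-free radioligand binding using membranes from CHO cells expressing the receptor; filter-based scintillation counting after 1 hour of compound exposure. Loss of specific binding relative to DMSO baseline; primary screen at 25 uM in duplicate, actives then run in concentration series.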

Assay [17] addresses human Neuropeptide Receptor Y1 (NPY1), NPY1R (gene 4886) (UniProt P25929). Nature of the assay: NVS_GPCR_hNPY1: NovaScreen (NVS) G Protein-Coupled Receptor Assay for human Neuropeptide Receptor Y1 (NPY1) (AID 2283276). In short, it runs like this:
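Cell-free radioligand binding using receptor extracted from SK-N-MC cells, 1 h incubation, filter-based scintillation counting. Primary screen single concentration 25 uM in duplicate; actives followed in concentration series. Loss of bound signal scored versus DMSO.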

“And” between values parts separate entries of the source, which are not always exact repeats. Equal values may be shown once. Records with an inconclusive call do not appear. The source holds several records for some structures; these can differ, active in one and inactive in another. The source made the active and inactive calls. Rule for the calls: active = hit-call score of the fitted dose curve at least 0.9, where 1 is the maximum; inconclusive = response in the unintended direction; inactive = score below 0.9.

Sequence of Type-1 angiotensin II receptor (Homo sapiens) (P30556 whole entry, looked up): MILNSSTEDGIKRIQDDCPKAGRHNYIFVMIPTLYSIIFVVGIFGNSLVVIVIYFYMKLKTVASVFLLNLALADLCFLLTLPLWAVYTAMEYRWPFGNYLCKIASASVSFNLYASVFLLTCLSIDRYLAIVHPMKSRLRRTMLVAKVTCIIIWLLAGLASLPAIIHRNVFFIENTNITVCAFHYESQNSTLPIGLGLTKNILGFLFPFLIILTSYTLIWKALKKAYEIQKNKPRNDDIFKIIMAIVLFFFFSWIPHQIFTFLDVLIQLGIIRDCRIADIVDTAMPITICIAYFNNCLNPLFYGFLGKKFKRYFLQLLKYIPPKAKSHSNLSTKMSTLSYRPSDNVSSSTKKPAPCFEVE
Sequence of human Muscarinic, M4 Receptor, CHRM4 (gene 1132) (P08173 whole entry, looked up): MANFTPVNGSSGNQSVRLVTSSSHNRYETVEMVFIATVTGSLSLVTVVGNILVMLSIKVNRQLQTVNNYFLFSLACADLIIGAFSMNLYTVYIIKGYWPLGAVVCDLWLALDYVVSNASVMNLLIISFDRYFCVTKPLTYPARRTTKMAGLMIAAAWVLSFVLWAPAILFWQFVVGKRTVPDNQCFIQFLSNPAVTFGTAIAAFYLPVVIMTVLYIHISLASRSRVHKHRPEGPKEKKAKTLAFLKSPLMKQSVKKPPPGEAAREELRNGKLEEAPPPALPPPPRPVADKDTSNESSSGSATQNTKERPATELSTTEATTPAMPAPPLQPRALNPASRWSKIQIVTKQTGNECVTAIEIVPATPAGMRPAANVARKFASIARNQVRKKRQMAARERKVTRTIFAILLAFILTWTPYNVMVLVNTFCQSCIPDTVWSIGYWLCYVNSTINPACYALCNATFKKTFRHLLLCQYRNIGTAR
Sequence of human Dopamine Receptor D4.4 (DRD4.4), DRD4 (gene 1815) (P21917 whole entry, looked up): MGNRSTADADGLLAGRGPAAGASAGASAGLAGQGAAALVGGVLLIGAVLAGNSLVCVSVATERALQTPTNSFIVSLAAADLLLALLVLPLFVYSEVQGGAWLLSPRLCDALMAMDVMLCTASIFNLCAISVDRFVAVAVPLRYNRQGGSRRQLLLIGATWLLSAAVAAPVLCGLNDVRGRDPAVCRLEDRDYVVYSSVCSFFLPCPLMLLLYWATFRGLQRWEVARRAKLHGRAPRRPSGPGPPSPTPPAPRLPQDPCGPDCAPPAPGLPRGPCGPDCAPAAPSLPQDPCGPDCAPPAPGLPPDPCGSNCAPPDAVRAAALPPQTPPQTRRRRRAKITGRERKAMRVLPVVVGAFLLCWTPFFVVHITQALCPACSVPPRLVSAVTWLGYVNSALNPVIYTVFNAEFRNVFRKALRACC
Sequence of Muscarinic acetylcholine receptor M3 (Homo sapiens) (P20309 whole entry, looked up): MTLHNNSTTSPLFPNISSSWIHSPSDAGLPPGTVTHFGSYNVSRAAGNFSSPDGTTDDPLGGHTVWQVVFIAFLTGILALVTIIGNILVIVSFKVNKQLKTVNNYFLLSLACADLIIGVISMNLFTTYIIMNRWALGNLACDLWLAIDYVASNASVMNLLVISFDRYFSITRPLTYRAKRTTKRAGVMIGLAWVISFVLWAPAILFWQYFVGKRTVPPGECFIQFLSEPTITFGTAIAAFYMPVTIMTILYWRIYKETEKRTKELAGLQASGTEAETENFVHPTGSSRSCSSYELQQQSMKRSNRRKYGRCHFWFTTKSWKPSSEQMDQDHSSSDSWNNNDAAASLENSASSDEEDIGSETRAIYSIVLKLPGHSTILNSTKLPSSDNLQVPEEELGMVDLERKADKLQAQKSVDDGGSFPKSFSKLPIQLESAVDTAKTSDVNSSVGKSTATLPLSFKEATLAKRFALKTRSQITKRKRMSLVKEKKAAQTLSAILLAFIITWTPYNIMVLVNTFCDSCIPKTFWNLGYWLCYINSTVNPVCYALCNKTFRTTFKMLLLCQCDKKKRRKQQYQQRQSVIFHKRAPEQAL
Sequence of human Opioid Receptor Delta 1 (Opiate D1), OPRD1 (gene 4985) (P41143 whole entry, looked up): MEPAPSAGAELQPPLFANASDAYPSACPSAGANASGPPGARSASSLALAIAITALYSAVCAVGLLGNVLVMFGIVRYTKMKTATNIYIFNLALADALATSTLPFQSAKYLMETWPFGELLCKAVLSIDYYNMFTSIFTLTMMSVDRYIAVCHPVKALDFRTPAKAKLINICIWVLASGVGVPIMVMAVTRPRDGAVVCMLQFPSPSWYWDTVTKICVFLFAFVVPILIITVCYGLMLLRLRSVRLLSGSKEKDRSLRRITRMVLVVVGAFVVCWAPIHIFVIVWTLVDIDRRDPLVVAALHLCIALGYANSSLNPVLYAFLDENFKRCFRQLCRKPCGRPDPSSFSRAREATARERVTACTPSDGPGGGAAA
Sequence of human Dopamine Receptor D2 (DRD2), DRD2 (gene 1813) (P14416 whole entry, looked up): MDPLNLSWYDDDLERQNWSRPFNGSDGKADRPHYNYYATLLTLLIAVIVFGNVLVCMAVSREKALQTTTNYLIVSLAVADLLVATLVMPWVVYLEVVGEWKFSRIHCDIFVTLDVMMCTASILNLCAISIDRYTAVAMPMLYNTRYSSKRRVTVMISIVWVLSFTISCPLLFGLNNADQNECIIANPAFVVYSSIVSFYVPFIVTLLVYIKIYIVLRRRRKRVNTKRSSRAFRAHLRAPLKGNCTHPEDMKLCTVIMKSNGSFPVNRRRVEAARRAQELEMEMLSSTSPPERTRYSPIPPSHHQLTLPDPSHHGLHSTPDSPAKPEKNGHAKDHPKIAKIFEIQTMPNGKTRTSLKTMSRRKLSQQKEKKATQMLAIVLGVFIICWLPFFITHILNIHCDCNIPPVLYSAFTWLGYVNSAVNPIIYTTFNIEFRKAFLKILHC
Sequence of human Adrenergic, Beta 1 Receptor (Adrb1), ADRB1 (gene 153) (P08588 whole entry, looked up): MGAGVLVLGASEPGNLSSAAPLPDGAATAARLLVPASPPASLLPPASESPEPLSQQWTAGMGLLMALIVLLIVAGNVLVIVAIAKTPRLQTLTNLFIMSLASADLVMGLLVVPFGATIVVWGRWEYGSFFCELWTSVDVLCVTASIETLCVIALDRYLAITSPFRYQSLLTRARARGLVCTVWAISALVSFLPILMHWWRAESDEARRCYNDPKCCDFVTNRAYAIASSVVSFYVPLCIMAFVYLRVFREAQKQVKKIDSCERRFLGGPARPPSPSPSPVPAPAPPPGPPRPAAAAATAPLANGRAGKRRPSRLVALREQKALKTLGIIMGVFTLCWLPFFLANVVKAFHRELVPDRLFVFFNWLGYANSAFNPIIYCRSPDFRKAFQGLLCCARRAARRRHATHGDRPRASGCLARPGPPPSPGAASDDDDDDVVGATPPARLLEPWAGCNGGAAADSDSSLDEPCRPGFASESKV
Sequence of D(1A) dopamine receptor (Homo sapiens) (P21728 whole entry, looked up): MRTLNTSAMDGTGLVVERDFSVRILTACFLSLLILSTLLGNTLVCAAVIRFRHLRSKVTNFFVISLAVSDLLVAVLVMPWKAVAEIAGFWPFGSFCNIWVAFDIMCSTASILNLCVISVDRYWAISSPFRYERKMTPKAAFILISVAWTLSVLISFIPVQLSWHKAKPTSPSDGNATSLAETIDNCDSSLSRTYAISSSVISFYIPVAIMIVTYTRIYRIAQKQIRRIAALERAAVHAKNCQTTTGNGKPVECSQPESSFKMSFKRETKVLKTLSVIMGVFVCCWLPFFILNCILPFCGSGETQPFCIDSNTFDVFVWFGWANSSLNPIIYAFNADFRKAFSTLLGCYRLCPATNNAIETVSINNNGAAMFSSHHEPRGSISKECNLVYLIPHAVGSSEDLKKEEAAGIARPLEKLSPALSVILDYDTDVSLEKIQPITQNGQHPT
Sequence of human Neurokinin, NK2 Receptor, TACR2 (gene 6865) (P21452 whole entry, looked up): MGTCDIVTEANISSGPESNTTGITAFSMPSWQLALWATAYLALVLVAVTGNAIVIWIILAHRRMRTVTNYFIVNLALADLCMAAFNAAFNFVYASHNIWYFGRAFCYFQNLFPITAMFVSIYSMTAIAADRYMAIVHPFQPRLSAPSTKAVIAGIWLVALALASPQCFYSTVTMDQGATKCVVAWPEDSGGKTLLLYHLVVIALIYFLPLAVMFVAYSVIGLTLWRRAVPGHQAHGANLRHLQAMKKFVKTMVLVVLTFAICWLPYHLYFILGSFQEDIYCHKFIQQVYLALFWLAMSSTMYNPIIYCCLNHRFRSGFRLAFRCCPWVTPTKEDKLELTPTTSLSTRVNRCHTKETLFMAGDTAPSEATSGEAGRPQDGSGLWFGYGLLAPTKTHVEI
Sequence of Muscarinic acetylcholine receptor M1 (Homo sapiens) (P11229 whole entry, looked up): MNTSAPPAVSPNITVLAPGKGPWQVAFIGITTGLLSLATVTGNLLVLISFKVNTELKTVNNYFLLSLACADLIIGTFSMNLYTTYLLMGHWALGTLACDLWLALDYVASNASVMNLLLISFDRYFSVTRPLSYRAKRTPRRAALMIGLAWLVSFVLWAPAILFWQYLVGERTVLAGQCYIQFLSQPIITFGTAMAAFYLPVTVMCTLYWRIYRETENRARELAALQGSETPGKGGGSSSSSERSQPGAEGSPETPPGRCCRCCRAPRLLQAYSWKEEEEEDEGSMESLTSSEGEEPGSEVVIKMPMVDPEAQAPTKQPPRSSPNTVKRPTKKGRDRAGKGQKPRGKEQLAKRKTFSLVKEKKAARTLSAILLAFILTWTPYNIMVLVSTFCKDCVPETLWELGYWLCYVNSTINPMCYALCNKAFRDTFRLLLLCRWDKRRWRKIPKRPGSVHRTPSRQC

Turning to `CCC(C)(C)C(=O)OC1=C(c2ccc(Cl)cc2Cl)C(=O)OC12CCCCC2`, the call in [1] was inactive.

Regarding `CCOCN(C(=O)CCl)c1c(C)cccc1CC`, the outcome in [2] and in assay [3] was inactive.

`CC(C)N(C(=O)COc1nnc(C(F)(F)F)s1)c1ccc(F)cc1`: the outcome in assay [4] was inactive.

As for `CC[C@H](C)[C@H]1O[C@]2(C=C[C@@H]1C)C[C@@H]1C[C@@H](C/C=C(\C)[C@@H](O[C@H]3C[C@H](OC)[C@@H](O[C@H]4C[C@H](OC)[C@@H](O)[C@H](C)O4)[C@H](C)O3)[C@@H](C)/C=C/C=C3\CO[C@@H]4[C@H](O)C(C)=C[C@@H](C(=O)O1)[C@]34O)O2` (tested in a mixture with another compound), the AC50 – broadly, the concentration at which the activity in the assay is half-maximal – in [5] is 6.87 µM (active); in assay [1] it was 6.06 µM (active); in assay [2], 8.16 µM (active); in assay [6], 6.9 µM (active).

With `O=S1OCC2C(CO1)C1(Cl)C(Cl)=C(Cl)C2(Cl)C1(Cl)Cl` (stereo unspecified), in assay [3], the compound was classed as inactive.

For the compound `Cc1cc(C)nc(NC(=O)NS(=O)(=O)c2ccccc2C(=O)OC2COC2)n1`, the call in assay [7] was inactive.

In the case of `COc1nn(CSP(=S)(OC)OC)c(=O)s1`, in assay [8], the concentration at half-maximal activity (AC50) is 6.74 µM (active).

`[2H]C1([2H])[n+]2ccccc2-c2cccc[n+]2C1([2H])[2H]`: the values for the AC50 in assay [4] and in assay [9] were 12.9 µM (active) and 4.96 µM (active), respectively.

Consider `O=C(Nc1ccccc1)Nc1cnns1`, for which, in [1], the AC50 was 4.96 µM (active).

On to `O=C(O)C(F)(F)C(F)(F)C(F)(F)C(F)(F)C(F)(F)C(F)(F)C(F)(F)F`, for which the call in assay [1], in [2], in [10], in assay [12], in assay [6] and in assay [7] was inactive. In addition, the AC50 in [11] was 35.2 µM (active).

Consider `Oc1ccc(Cl)cc1Cc1ccccc1`, for which the concentration at half-maximal activity (AC50) was 33.3 µM (active) [middle of 5 runs] in [5]; 25.2 µM (active) [middle of 6 runs] in assay [1]; 25.2 µM (active) in assay [13]; 33.5 µM (active) [middle of 6 runs] in assay [10]; 33 µM (active) [middle of 6 runs] in assay [15]; 39.4 µM (active) in assay [9]. The AC50 in assay [3] is 31.8 µM (active) and 25.2 µM (active); in assay [6] it was 29.2 µM (active) [middle of 6 runs]; in [7] it was 25.2 µM (active) and 13.3 µM (active). In addition, the compound was called inactive in [2], in assay [14], in [9], in [16], in assay [3] and in assay [17].
